Hit rate of the full screen: of about 5,500 compounds, about 2,000 (36%) were called active. Not shown: some 18% with an inconclusive outcome. No stated cut-off is given here; in the data, active means normalized growth mostly below about 0.91 (no sharp cut-off); inconclusive means no clear call, values can overlap the other calls; inactive means mostly above about 0.92. The list shows a part of the results.
Test: chemical genetic growth profiling, strain panel (AID 1159580);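 further: tested at 20 µM; growth read once vehicle control cultures reached saturation at 30 °C; 1 = growth at the plate median or of vehicle wells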
Conditions: S. cerevisiae deletion strains, growth OD

Measured: normalized growth

O=C(O)C1CC(=O)N(Cc2ccccc2Cl)C1 (stereo not drawn)
inactive: locus YAL013W, strain DEP1, stronger effect = lower value 1.01 | locus YBR229C, strain ROT2, stronger effect = lower value 1 | locus YCL061C, strain MRC1, stronger effect = lower value 1.02 | locus YDL101C, strain DUN1, stronger effect = lower value 0.994 | locus YDL134C, strain PPH21, stronger effect = lower value 1.01 | locus YDR150W, strain NUM1, stronger effect = lower value 0.947 | locus YEL061C, strain CIN8, stronger effect = lower value 1.03 | locus YGR078C, strain PAC10, stronger effect = lower value 1.01 | locus YHR030C, strain SLT2, stronger effect = lower value 1.15 | locus YHR087W, strain rtc3, stronger effect = lower value 1.01 | locus YJR043C, strain POL32, stronger effect = lower value 0.966 | locus YJR075W, strain HOC1, stronger effect = lower value 1 | locus YLR039C, strain RIC1, stronger effect = lower value 1.04 | locus YLR058C, strain SHM2 (second series), stronger effect = lower value 1 | locus YLR085C, strain ARP6, stronger effect = lower value 1.04 | locus YLR262C, strain YPT6, stronger effect = lower value 1.01 | locus YML094W, strain GIM5, stronger effect = lower value 1.04 | locus YMR219W, strain ESC1, stronger effect = lower value 1.01 | locus YMR263W, strain SAP30, stronger effect = lower value 1.01 | locus YMR307W, strain GAS1, stronger effect = lower value 1.02 | locus YNL153C, strain GIM3, stronger effect = lower value 0.992 | locus YNL298W, strain CLA4 (second series), stronger effect = lower value 1.07 | locus YNL322C, strain KRE1, stronger effect = lower value 1.01 | locus YNR030W, strain Alg12, stronger effect = lower value 1.03 | locus YOL006C, strain TOP1, stronger effect = lower value 1.08 | locus YPL055C, strain LGE1, stronger effect = lower value 0.931 | locus YPL241C, strain CIN2, stronger effect = lower value 1.11 | locus YPR135W, strain CTF4, stronger effect = lower value 1.06

From PubChem BioAssay AID1159580 (chemical genetic matrix, 2015)
